Compound activity (PubChem BioAssay)
Pf growth 96h: Primary qHTS for delayed death inhibitors of the malarial parasite plastid, 96 hour incubation; P. falciparum luciferase reporter growth, 96 h; Potency, µM (top dose mostly 28.7 µM), usual class: inhibitors; 320,000 tested, 6.9% active; AID 504834, 2011
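Cell-based qHTS: luciferase-tagged P. falciparum in erythrocytes (2% hematocrit, 0.05% parasitemia final) incubated with compounds for 96 hours, 37 C, 5% CO2; luciferase detection reagent then added and luminescence measured.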
Pf growth 48h: Primary qHTS for delayed death inhibitors of the malarial parasite plastid, 48 hour incubation. P. falciparum luciferase growth in erythrocytes, 48 h. Potency, µM (highest dose often 28.7 µM), actives largely listed as inhibitors. 310,000 tested, 5.9% active
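Cell-based growth assay: transgenic P. falciparum expressing firefly luciferase, cultured in red cells within RPMI 1640 containing 0.5% w/v Albumax, 24 mM bicarbonate and gentamycin. A drop in luciferase activity indicates inhibition.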
HCMV inh: qHTS Assay for inhibitors of the human cytomegalovirus (HCMV); HFF cells, HCMV-luciferase reporter, 72 h; hits give low values; activity change, negative = inhibition, % at 57.5 µM; 410,000 tested, 4.5% active; AID 1259415, 2018; in the data active means activity change below about -60%; inconclusive means no clear call, values can overlap the other calls; inactive means above about -39%
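Two-dose cell screen: HFF monolayers treated with compounds and infected with luciferase-expressing HCMV at 1 PFU/cell, 72 h at 37C, then lysed for luciferase measurement.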
Cycloheximide cs: Cycloheximide Counterscreen for Small Molecule Inhibitors of Shiga Toxin; cell reporter, cycloheximide protein synthesis inhibition counterscreen; max response, %; 300,000 tested, 12% active; AID 2314, 2010; in the data active means max response mostly above about 13%, no sharp cut-off; inactive means mostly below about 14%; further: read at 38.3 µM for the half of the compounds with a filed dose
Shiga toxin inh: A qHTS for Small Molecule Inhibitors of Shiga Toxin; Vero cells, Shiga toxin protein synthesis inhibition reporter; inhibition, % at 38.7 µM; 290,000 tested, 9.2% active; in the data active means inhibition mostly above about 28%, no sharp cut-off; inactive means mostly below about 43%
Large screens that a line does not name were inactive; ! = not active in a repeat. An excerpt weighted towards active compounds, which were near 20% of everything screened. Unless noted, the call rests on the fitted dose curve; in most records, active means well fitted inhibition curve with a large enough effect; inconclusive means small, poorly fitted or top-dose-only effect, or another doubt; inactive means no such curve, though single readings can be large or run the other way.

COc1ccc(C(=O)N2CCCC(CNC(=O)c3ccc(F)cc3)C2)cc1OC (stereo not given)	Pf growth 96h inconclusive, Cycloheximide cs 24.6
COCC(=O)Nc1ccc(Nc2ccccc2)cc1	Shiga toxin inh 60.5
O=C1C(=O)N(CCN2CCOCC2)C(c2ccccc2)/C1=C(\O)c1ccc2c(c1)OCCO2 (stereo not given)	Cycloheximide cs 36, Shiga toxin inh 23
O=C(N/N=C/C=C/c1ccccc1)c1cccnc1	Shiga toxin inh 30
CCn1cc(CN2CCC(C(=O)Nc3cccc(-c4cccc(F)c4)c3)CC2)cn1	Pf growth 48h inconclusive, HCMV inh -63
O=C(NCCN1CCOCC1)C(=O)NCC1OCCN1S(=O)(=O)c1ccc(F)cc1 (stereo not given)	none
CCN(CC)c1cc(C)c2cc(NC(=O)c3ccc(OC)c(OC)c3)ccc2n1	HCMV inh -89 (no result: Pf growth 96h, Pf growth 48h, Cycloheximide cs, Shiga toxin inh)
CC1=C(C(=O)Nc2ccccn2)C(c2ccc3c(c2)OCO3)C2=C(CC(C)(C)CC2=O)N1 (stereo not given)	Cycloheximide cs 15.7
Oc1ccc(Nc2ncnc3scc(-c4ccccc4)c23)cc1	HCMV inh -64
CC(C)c1ccc(OCC(=O)N(Cc2ccccc2)c2ccccn2)cc1	Pf growth 96h inconclusive, HCMV inh inconclusive, Cycloheximide cs 14
CC(=O)Nc1nc2cc([N+](=O)[O-])ccc2s1	none (no result: Cycloheximide cs, Shiga toxin inh)
Cn1cc([N+](=O)[O-])c(C(=O)Nc2cc(Oc3ccccc3)cc([N+](=O)[O-])c2)n1	Pf growth 96h inconclusive, HCMV inh -99
CC(C)CCNC(=O)NC(=O)COc1ccccc1C#N	Cycloheximide cs 19, Shiga toxin inh 30
CC(=O)CSc1nnc(-c2ccncc2)n1C	none (no result: Pf growth 48h)
Cc1ccc(-n2nnc(C(=O)Nc3cc(F)ccc3F)c2C)cc1F	none (no result: Pf growth 96h, Pf growth 48h, Cycloheximide cs, Shiga toxin inh)
COc1cc(C2C(C#N)=C(N)Oc3cc(O)ccc32)cc(OC)c1OC (stereo not given)	Pf growth 96h inconclusive, Pf growth 48h inconclusive, HCMV inh -89
CCOc1ccc2nc(NC(=O)C3CCCN(S(=O)(=O)c4c(C)noc4C)C3)sc2c1 (stereo not given)	Pf growth 96h 13.1µM, Pf growth 48h inconclusive, Cycloheximide cs 25.4, Shiga toxin inh 28.1
CCC(c1nnnn1C(C)(C)C)N1CCN(c2cc(Cl)ccc2C)CC1 (stereo not given)	Pf growth 96h 0.15µM, Pf growth 48h inconclusive
Cc1ccc(N2CCN(C(=O)c3cc(C(=O)c4ccccc4C)c[nH]3)CC2)c(C)c1	Pf growth 96h inconclusive, Pf growth 48h inconclusive
O=C(CCN1CCCCCC1)c1ccccc1	Pf growth 96h inconclusive
Cc1ccc(O)c(C(CC(=O)NC(C)C)c2ccccc2)c1 (stereo not given)	Pf growth 96h 13µM
CSc1ccccc1OCc1cc(C(=O)N2CCN(C3CCCC3)C(=O)C2)no1	Pf growth 96h inconclusive, Pf growth 48h inconclusive, Cycloheximide cs 54, Shiga toxin inh 41
COc1ccc(C(=O)NCc2nnc(SCC(=O)N3CCCc4ccccc43)o2)cc1OC	Pf growth 48h inconclusive
c1ccc(CNc2ncnc3scc(-c4cccs4)c23)nc1	HCMV inh -84
O=C1[C@@H]2Cc3c([nH]c4ccccc34)C(c3cccc([N+](=O)[O-])c3)N2C(=O)CN1C1CCN(Cc2ccccc2)CC1 (stereo not given in full)	Pf growth 96h 15µM, Pf growth 48h 9.3µM
COc1ccc(Cl)cc1NC(=O)c1cccc(-n2cnnn2)c1	HCMV inh -63 (no result: Cycloheximide cs, Shiga toxin inh)
CCCCN(C)CCCNC(=O)c1cc(Nc2ccc(OC)c(OC)c2)nc2ccccc12	Pf growth 48h inconclusive
C/C(=N\NC(N)=O)C1(C)CCCCC1	none (no result: Pf growth 48h)
CC(C)c1nnc(NC(=O)CS(=O)(=O)c2ccccc2)s1	none
O=C1c2ccccc2C(=O)N1CCC#Cc1ccc2cc(CCCO)oc(=O)c2c1	none (no result: Pf growth 96h, Pf growth 48h, Cycloheximide cs, Shiga toxin inh)
CCC(C)NC(=O)CSc1nc2cc3c(cc2c(=O)n1Cc1ccc(C(=O)NCCc2ccc(OC)c(OC)c2)cc1)OCO3 (stereo not given)	none (no result: Pf growth 96h, Pf growth 48h, HCMV inh)
c1cncc(-c2nc3cc4ccccc4cc3[nH]2)c1	Cycloheximide cs 45.5, Shiga toxin inh 61.8
CCN(CC)S(=O)(=O)c1ccc(N2CCCC2)c(NC(=O)C2CCCCC2)c1	none
Nc1nc(Cl)cc(Nc2ccccc2Cl)n1	HCMV inh inconclusive, Cycloheximide cs 12
C=CCNc1ccc2c(c1)OC[C@H](CC(C)C)NS2(=O)=O	none (no result: Pf growth 96h, Pf growth 48h, Cycloheximide cs, Shiga toxin inh)
COc1ccc(Cn2ccc(=O)c(Cc3c(Cl)cccc3Cl)c2C)cc1	Pf growth 96h inconclusive, Pf growth 48h inconclusive
O=[N+]([O-])c1ccc2c(c1)C=C1CCCCC1(N1CCCC1)O2 (stereo not given)	Pf growth 96h inconclusive
CC(=O)c1c(C)oc2ccc(NS(=O)(=O)c3cccs3)cc12	none
Cc1cccc(OCC(=O)Nc2ccncc2)c1C	HCMV inh -83.5, Cycloheximide cs 12.4
C#CCNc1ccc([N+](=O)[O-])cc1	Cycloheximide cs 16.3
CCOC(=O)C1CCCN(S(=O)(=O)c2c(C(=O)N3CCCCC3)c(C)n(C)c2C)C1 (stereo not given)	none
CC(C)C[C@H]1CNC(=S)N1C[C@H]1CCCN1C[C@H](Cc1ccccc1)N1C[C@H](Cc2ccc(O)cc2)N(CC2CCCCCC2)C1=S	HCMV inh -84 (no result: Pf growth 96h, Pf growth 48h, Cycloheximide cs, Shiga toxin inh)
CCCCCNC(=O)C1CCC(Cn2c(=S)[nH]c3ccccc3c2=O)CC1 (stereo not given)	Pf growth 48h inconclusive
C=CCC(=O)NC1CC(C)(C)Cc2c1cnn2-c1ccc(C)cc1 (stereo not given)	Pf growth 96h inconclusive
COc1ccc(C(=O)OCC(=O)c2c[nH]c3ccccc23)cc1OC	Pf growth 96h 4.7µM, Pf growth 48h 15µM (no result: Cycloheximide cs, Shiga toxin inh)
c1ccc(-c2nc3cc4ccccc4cc3[nH]2)nc1	none
CSc1nc2ccc(NC(=O)c3cccs3)cc2s1	none (no result: Pf growth 96h, Pf growth 48h, Cycloheximide cs, Shiga toxin inh)
Cc1ccc(NC(=O)c2cccs2)cc1NC(=O)c1ccc(F)cc1	Pf growth 96h 10.4µM (no result: Shiga toxin inh)
CCNC(=O)/C(C#N)=C/c1c(N2CCN(C)CC2)nc2c(C)cccn2c1=O	HCMV inh inconclusive
Cc1ccc(OCc2cc(C(=O)N(C)Cc3nccn3C)no2)cc1C	Pf growth 96h inconclusive
O=C(O)CCC(=O)Nc1ccccc1Oc1ccccc1	none
CCOC(=O)c1cccc(NC(=O)c2cccs2)c1	none (no result: Pf growth 96h, Pf growth 48h)
